# HT1080 IDH1KD tx – qHTS for induction of synthetic lethality in tumor cells producing 2HG: qHTS for the HT-1080-IDH1KD cell line; HT-1080 IDH1 knockdown viability, ATP luminescence, 48 h; AID 686971, 2013; hit rate 2% among 360,000; Potency, µM (highest dose often 46.1 µM), inactives show at the highest dose activity, negative = toxicity, actives largely listed as cytotoxic;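 also: potency is read from the fitted curve at half-maximal effect; 0% = DMSO wells and -100% = cell-free medium wells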
#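 Knockdown cells (IDH1KD HT-1080) received compounds 2 h after plating at 750 cells/well and were kept 48 h at 37 °C in 5% FBS RPMI. A CellTiter-Glo luminescence read gave % activity for curve fitting.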
# IL-1B inflam inh – qHTS for Inhibitors of Inflammasome Signaling: IL-1-beta AlphaLISA Primary Screen; THP-1 LPS/ATP IL-1B secretion, AlphaLISA, 16 h; stronger effect = lower value; hit rate 4.7% among 360,000; activity change, % at 57.5 µM; in the data active = activity change below about -50%; inconclusive = mostly about -30% to -49%
#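 Secreted IL-1B measured by AlphaLISA bead assay after 16 h compound exposure of THP-1 cells; compounds (final up to 57.5 uM) added 1 h before LPS (250 ng/mL) and ATP (1.25 mM) stimulation; lower signal means less secretion.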
# TDP1 cell noCPT – qHTS for Inhibitors of human tyrosyl-DNA phosphodiesterase 1 (TDP1): qHTS in cells in absence of CPT; hit rate 15% among 420,000; AID 686978, 2013; Potency, µM (highest dose often 46.2 µM), inactives show top-dose activity change, negative = growth inhibition, most hits filed as inhibitors; DT40 Tdp1-/- hTDP1 cells, no CPT, ATP luminescence, 48 h; also: potency is read from the fitted curve at half-maximal effect; nearly all actives have a fitted effect of over 55% in size
#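 A cellular qHTS used chicken DT40 cells lacking endogenous Tdp1 but carrying stably transfected human TDP1. Compounds were applied without camptothecin, and cell growth kinetics were judged by ATP-dependent luminescence after ≥48 hr.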
# DT40 TDP1 CPT – qHTS for Inhibitors of human tyrosyl-DNA phosphodiesterase 1 (TDP1): qHTS in cells in presence of CPT; chicken DT40 Tdp1-/-;hTDP1 cells + 20 nM CPT, ATP luminescence, 48 h; Potency, µM (doses to about 46.2 µM), without a hit: top-dose activity change, negative = growth inhibition, usual class: inhibitors; hit rate 12% among 420,000; also: potency is read from the fitted curve at half-maximal effect; nearly all actives have a fitted effect of over 55% in size
#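 Cell growth measured by CellTiter-Glo luminescence after a minimum 48 h, 37 C compound exposure with 20 nM CPT in Tdp1-knockout DT40 cells stably expressing hTDP1, seeded 400/well; qHTS titration format.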
# HT1080NT lethal – qHTS for induction of synthetic lethality in tumor cells producing 2HG: qHTS for the HT-1080-NT fibrosarcoma cell line | HT-1080-NT fibrosarcoma viability, CellTiter-Glo ATP luminescence, 48 h | Potency, µM (series often up to 46.1 µM), for inactives: at the highest dose activity, negative = less viability, actives largely listed as cytotoxic | hit rate 1.6% among 360,000;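 also: NT is the 2HG producing partner of a matched IDH1 knockdown line; potency is read from the fitted curve at half-maximal effect; 0% = DMSO-treated cells and -100% = media-only wells without cells; nearly all actives have a fitted effect of over 55% in size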
#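 Fibrosarcoma NT cells, 750 per well in 5% FBS RPMI, were exposed to compound for 48 hours. Viability: CellTiter-Glo luminescence.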
# * = called active by the depositor; i = inactive; ? = inconclusive; · = not tested or not shown. Rows were chosen to be rich in hits. Some 19% of all compounds tested hit in one or more screens of this group. Unless noted, calls follow the shape of the dose curve; as a rule, active = well fitted curve in the direction sought with a large enough effect; inconclusive = small, poorly fitted or top-dose-only effect, or another doubt; inactive = no such curve, though single readings can be large; an effect the other way counts as inactive or inconclusive. Unless noted, % is scaled to controls: 0 for no effect and ±100 for the full control effect.
SMILES,HT1080 IDH1KD tx,IL-1B inflam inh,TDP1 cell noCPT,DT40 TDP1 CPT,HT1080NT lethal
COc1ccc(C)c2sc(NC(=O)c3ccc(S(=O)(=O)N(C)C)cc3)nc12,·,·,-24%,-28%,·
CC(=O)c1ccc(N2CCN(C(=O)c3cc(-c4ccncc4)nc4ccc(Br)cc34)CC2)cc1,-1%,i,21µM*,21µM*,-1%
CC(C)C(=O)Nc1c2c(nn1-c1ccc(F)cc1)CSC2,14%,7,-22%,6%,-1%
COc1ccc(C(=O)NCCc2sc(-c3cccc(F)c3)nc2C)cc1,·,·,16µM*,23µM*,·
O=S(=O)(NCCNCC=Cc1ccc(Br)cc1)c1cccc2cnccc12,·,·,14µM*,10µM*,·
Cc1ccc(S/C=C\C(=O)c2ccccc2)cc1,13µM*,-103*,21µM*,21µM*,22µM*
CCOC(=O)CNC(=O)N1CCCC(N(C)CCc2ccccc2)C1 (centres undefined),10%,15,2%,2%,-3%
COc1ccc(C(c2nnnn2-c2c(C)cccc2C)N2CCN(C/C=C/c3ccccc3)CC2)cc1 (centres undefined),3%,19,?,?,-4%
COc1ccc(OC)c(-c2csc(NC(=O)Cn3[nH]c(=O)c4ccccc4c3=O)n2)c1,21µM*,18,?,?,?
Cc1ccc(C(=O)N/N=C(/CC(=O)c2cccs2)C(F)(F)F)cc1,?,16,9.2µM*,7.3µM*,26µM*
CCOC(=O)NN1C(=O)c2ccccc2NC1c1ccc(OC)c(OC)c1 (centres undefined),23%,9,-14%,-20%,12%
COc1ccc(S(=O)(=O)N(CC(=O)NCCSc2ccccc2)c2ccc(Cl)cc2)cc1,·,·,12µM*,16µM*,·
O=C(NCc1ccccc1Cl)c1ccc2nc([C@@H]3O[C@H](CO)[C@@H](O)[C@H]3O)[nH]c2c1,3%,16,4%,-2%,-2%
O=C(Nc1cc(Cl)ccc1-n1cncn1)c1cccc(S(=O)(=O)N2CCOCC2)c1,-8%,8,3%,-2%,0%
COc1ccc(CCC(=O)NC2CCC(C)CC2)cc1 (centres undefined),9%,-5,-13%,2%,11%
COc1cccc(/C=N\NS(=O)(=O)c2ccccc2)c1OC,12%,-12,8%,-23%,17%
COc1ccc(CN2C(=O)c3ccccc3C2=O)cc1C(=O)Nc1ccc(C)cc1C,0%,17,?,-26%,9%
COc1ccc(NC(=S)NCc2ccc3c(c2)cc(C)n3C)cc1,-6%,-9,?,18µM*,-2%
COc1cccc(CNC(=O)[C@@H]2CCCN2C(=O)[C@H]2CCCCN2C(=O)c2c(F)cccc2F)c1,11%,0,?,-27%,16%
O=c1oc(-c2cccs2)nc2c1cnn2-c1ccccc1,1%,-6,?,?,3%
CCCN(CCC)C(=O)Cn1nnc2sc(-c3ccccc3)cc2c1=O,·,·,-1%,-3%,·
COc1ccc(-c2sc(Nc3ccccc3)n[n+]2-c2ccc(F)cc2)c(OC)c1OC,0%,-13,13µM*,?,0%
CC1=NN(c2ccccc2)C(=O)C1(C)[N+](=O)[O-] (centres undefined),0%,2,-34%,-6%,-4%
CCOC(=O)C1(CCOc2ccccc2)CCN(Cc2ccc(C(=O)OC)cc2)CC1,-16%,0,?,?,-17%
COc1cccc(-n2c(SCC(=O)Nc3c(C)cc(C)cc3C)nc3c([nH]c4ccccc43)c2=O)c1,·,·,13µM*,12µM*,·
SMILES,HT1080 IDH1KD tx,IL-1B inflam inh,TDP1 cell noCPT,DT40 TDP1 CPT,HT1080NT lethal
O=C1c2ccc3c4c(ccc(c24)C(=O)N1c1cccc(O)c1)C(=O)N(c1cccc(O)c1)C3=O,?,-13,6.5µM*,4.1µM*,?
CCOC(=O)c1c(CN2CCN(CCO)CC2)n(C)c2cc(Br)c(OC)cc12,?,-12,?,?,?
CCCCCCCCN1C(=O)[C@H](CC(=O)NCCc2ccccc2OC)C[C@@]2(C(=O)OCC)CCCC=C12,?,?,29µM*,?,?
CCc1ccc(N2CCn3c2nc2c3c(=O)n(C/C=C/c3ccccc3)c(=O)n2C)cc1,·,·,1%,-1%,·
CCCCCCCCN1C(=O)[C@H](CC(=O)NCCCOC)C[C@@]2(C(=O)OCC)CCCC=C12,?,?,12µM*,23µM*,?
CCn1c(N2CCN(C(=S)NCC(C)C)CC2)nc2ccccc21,0%,-54*,-22%,?,0%
COc1ccc(-n2cc(C#N)c(=O)n(Cc3ccc(F)cc3)c2=O)cc1,?,32,15µM*,21µM*,?
CC(=O)NC(Cc1ccc(C(C)C)cc1)C(=O)NC1CCN(C(=O)c2cccc(C)c2)CC1 (centres undefined),-14%,13,?,?,-2%
COc1ccc(/C=C/c2c(-c3ccc(OC)cc3)oc3ccc(-c4ccc(OC)cc4)cc23)cc1,-2%,-1,5%,-2%,-6%
C/C(=N\NC(=O)c1ccccc1)c1c(C)[nH]n(-c2ccccc2)c1=O,?,103,0.41µM*,0.15µM*,-19%
CCOC(=O)c1c(NC(=O)CSc2nc3ccccc3s2)sc(C)c1C,-2%,-2,?,16µM*,-2%
COCOCCn1cc(CN2CCS(=O)(=O)N(Cc3ccc(-c4ccc(F)cc4)cc3)C(C(C)C)C2=O)nn1 (centres undefined),-30%,?,18µM*,?,-15%
COC(=O)[C@]12CCCCC=C1N(CCc1ccc(OC)c(OC)c1)C(=O)[C@H](CC(=O)N1CCSCC1)C2,-3%,?,?,?,-3%
Cc1cc(NC(=O)C(C)SCC(=O)Nc2nnc(CC(C)C)s2)no1 (centres undefined),13%,8,-23%,-19%,3%
CC(C)(Oc1ccc(Cl)cc1)C(=O)NC1CCN(Cc2ccccc2)CC1,-16%,?,18µM*,?,-21%
O=[N+]([O-])c1cc(/C=N/N/C(=N/c2ccccn2)c2ccccn2)ccc1O,?,111,4.6µM*,3.3µM*,?
CCC(C)[C@H](NC(=O)Nc1ccccc1F)C(=O)O (some centres undefined),13%,1,-18%,-3%,0%

# Screens as filed in PubChem BioAssay.
